Whole data set: some 9,900 sequences, median “r (bound/input frequency ratio)” near 0.7, cut for the highest 2% near 6.5. Shown is part of a subset that was picked to be rich in the highest values.

Sequences and labels used below:
B1: ENSMUSG00000035202.92|Lars2 (ssRNA)
RNA: GGGAGUUCUACAGUCCGACGAUCGCUUCGAUAUCCGCAUGCUAUUUUACCCUACUGAUGAUGUGUUGUUGCCAUGGUAAUCCUGCUCAGUACGAGAGGAACCGCAGCUAGCUUGUGUCUCCAGUGUCUUUUACCAUCACAGGCCCUGGCUCUGUGCUACCUCCCUAGAAUACCUGUGGUUCAUCACCUUCAGCUCACACUCCAUUCAGACAAUGCUCACUUAGGCCUACAAGCAAGGGAGAGGCUUAAGCACAAGGUCUUUAAGCUUGAUACUGUGCCUGGUCUCAAUGCCUAGAAAUUCCAACUCUUGCGGUCGCACUAGUGUGGAAUUCUCGGGUGUCAAGG
B2: ENSMUSG00000004113.188|Cacna1b (ssRNA)
RNA: GGGAGUUCUACAGUCCGACGAUCGCUUCGAUAUCCGCAUGCUAGCAAUGUUCCUGUAUGUUUCUACCCUGCCUGGGAUGUCCCCAAUGACCCUGGCUCCUCUGCUCAACCAAGUGCCUGAUCUCUGGCUCUGAGCAUCGUGGAUGAGGUACGGCCUCAGGAAGCAUCGGGUGGAUUGGGUGGGAGCUGCUCAGAGCAGCACGGGGGCUUGUGUCUUAGGGACAUUGACAGUGUCCAUCAGCAUGUCAGAGAAGCAGCUGUAGUGCCCGUGUUUCUCCCUGAGUCAUGGGUUCUGAAGAAGCCACUCUUGCGGUCGCACUAGUGUGGAAUUCUCGGGUGUCAAGG
B3: ENSMUSG00000061578.131|Ksr2 (ssRNA)
RNA: GGGAGUUCUACAGUCCGACGAUCGCUUCGAUAUCCGCAUGCUAACCAGUUCACCAUCAUUCAUGGCUUCCCCCAAAGUCCCGAGUCCUGAGAACCGGGGCUGUGGCAAGAGAGUUCUGGUGUGUUCUCUCUGUGGGGCUAGCAAUGCCGGGGUUAAGUUCUCCCUCGGUGAUGGAGACGGUCCUGGGUAUGCAUGAUGGGUUACAUGGGUGUGUGUGUGUGUGUAACUGUUUACAAUGGUCUCCCUGCCUCUCACGGGCUGUGUUCCAGGAGAAUGCACAUAGAGAGGUUCUGUGGUCUCUGCCUCUUGCGGUCGCACUAGUGUGGAAUUCUCGGGUGUCAAGG
B4: ENSMUSG00000061578.129|Ksr2 (ssRNA)
RNA: GGGAGUUCUACAGUCCGACGAUCGCUUCGAUAUCCGCAUGCUAGGUGUGACCUUUACCAGUUCACCAUCAUUCAUGGCUUCCCCCAAAGUCCCGAGUCCUGAGAACCGGGGCUGUGGCAAGAGAGUUCUGGUGUGUUCUCUCUGUGGGGCUAGCAAUGCCGGGGUUAAGUUCUCCCUCGGUGAUGGAGACGGUCCUGGGUAUGCAUGAUGGGUUACAUGGGUGUGUGUGUGUGUGUAACUGUUUACAAUGGUCUCCCUGCCUCUCACGGGCUGUGUUCCAGGAGAAUGCACAUAGAGAGGUUCCUCUUGCGGUCGCACUAGUGUGGAAUUCUCGGGUGUCAAGG
B5: ENSMUSG00000058297.297|Spock2 (ssRNA)
RNA: GGGAGUUCUACAGUCCGACGAUCGCUUCGAUAUCCGCAUGCUAUGAGAGAGAGAAUACCCGAGGGCCACCCUGAUGCCCAGGAAGAGUGAGGGCAGCCCCCUGUGUGGUGGAAGAGGCUGGGCAGCUAGCUACUGGGGACCUUGUGCUGAGGCUUCCAGGACAAAGCCCCAGUCUGGCUCUCCCCCAGCCUCUCAGGGGCACUGGCUGGUCACAUCCACUGAGUAUUGAUCGGUUGGACUUUAGGGAAGAGCCUCCUCCUUCCCAUUCCUUUCUGCCACCCUGGAAUGGCCACCUUAAUCGUCCUCUUGCGGUCGCACUAGUGUGGAAUUCUCGGGUGUCAAGG
B6: ENSMUSG00000061578.130|Ksr2 (ssRNA)
RNA: GGGAGUUCUACAGUCCGACGAUCGCUUCGAUAUCCGCAUGCUAACCUUUACCAGUUCACCAUCAUUCAUGGCUUCCCCCAAAGUCCCGAGUCCUGAGAACCGGGGCUGUGGCAAGAGAGUUCUGGUGUGUUCUCUCUGUGGGGCUAGCAAUGCCGGGGUUAAGUUCUCCCUCGGUGAUGGAGACGGUCCUGGGUAUGCAUGAUGGGUUACAUGGGUGUGUGUGUGUGUGUAACUGUUUACAAUGGUCUCCCUGCCUCUCACGGGCUGUGUUCCAGGAGAAUGCACAUAGAGAGGUUCUGUGGUCUCUUGCGGUCGCACUAGUGUGGAAUUCUCGGGUGUCAAGG
B7: ENSMUSG00000058297.286|Spock2 (ssRNA)
RNA: GGGAGUUCUACAGUCCGACGAUCGCUUCGAUAUCCGCAUGCUAUGUGUGAGAGAGAGAGAGAGAGAGAGAGAGAGAGAGAGAGAGAAAGAGAGAGAGAAUGAGAGAGAAUGAGAGAGAGAAUACCCGAGGGCCACCCUGAUGCCCAGGAAGAGUGAGGGCAGCCCCCUGUGUGGUGGAAGAGGCUGGGCAGCUAGCUACUGGGGACCUUGUGCUGAGGCUUCCAGGACAAAGCCCCAGUCUGGCUCUCCCCCAGCCUCUCAGGGGCACUGGCUGGUCACAUCCACUGAGUAUUGAUCGGUUGGCUCUUGCGGUCGCACUAGUGUGGAAUUCUCGGGUGUCAAGG

Chain of TDP-43 (Q13148 whole entry): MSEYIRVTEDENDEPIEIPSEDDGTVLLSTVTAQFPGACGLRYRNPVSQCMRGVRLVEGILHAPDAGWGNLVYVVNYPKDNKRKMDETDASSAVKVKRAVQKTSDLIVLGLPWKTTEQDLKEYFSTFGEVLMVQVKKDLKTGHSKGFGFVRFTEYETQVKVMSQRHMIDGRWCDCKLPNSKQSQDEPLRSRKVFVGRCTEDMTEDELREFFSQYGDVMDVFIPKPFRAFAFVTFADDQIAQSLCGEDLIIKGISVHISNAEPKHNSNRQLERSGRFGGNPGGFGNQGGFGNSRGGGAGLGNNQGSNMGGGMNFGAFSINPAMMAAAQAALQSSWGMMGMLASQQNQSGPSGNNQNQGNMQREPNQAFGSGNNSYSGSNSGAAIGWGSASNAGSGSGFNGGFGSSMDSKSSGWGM

The target in the assay is TDP-43 (Homo sapiens, UniProt Q13148 1-414). Kind of assay: RNA Bind-n-Seq with designed 260-mer pool; 25 mM Tris-HCl, 150 mM KCl, 3 mM MgCl2, BSA (printed 500 mg/mL), 20 units/mL SUPERase IN; pH not stated; 500 nM RNA pool, 1 h, 4 C; TDP-43 5, 50, 500 nM; high values mean tight binding. The settings on record: protein: recombinant; tags: SBP (GST cleaved off with PreScission; pGEX-GST-SBP). Put shortly:
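The incubation lasted 1 h at 4 °C and used 500 nM of an in vitro-transcribed 260-nt 3′ UTR oligo pool with recombinant SBP-tagged TDP-43 at 5, 50 or 500 nM immobilized on streptavidin beads. It took place in 25 mM Tris-HCl, 150 mM KCl, 3 mM MgCl2, BSA and SUPERase IN. Bound RNA was washed, eluted with biotin, converted to cDNA, PCR-amplified and sequenced to give R, each oligo's normalized abundance in the bound sample divided by that in input. Two independent protein batches provided the duplicates.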
Regarding B1, the binding signal was 0.689 R (bound/input frequency ratio).

As for B2, the binding signal is 0.976 R (bound/input frequency ratio). The figure for B3 is 3.31 R (bound/input frequency ratio). For B4, the binding signal was 4.45 R (bound/input frequency ratio). Under B5 stands 4.65 R (bound/input frequency ratio). B6: the binding signal was 6.59 R (bound/input frequency ratio).

Turning to B7, the binding signal was 6.3 R (bound/input frequency ratio).

These data come from paper PMC12864922, “TDP-43 directly inhibits mRNA accumulation in neurites through modulation of mRNA stability”.
